# In PubChem BioAssay:
# The source made the active and inactive calls. Unless noted, no rule for the calls is given here.
# Assays:
# [1] = system: Wnt5a (protein binding on small-molecule microarray); test: small molecules binding Wnt5a protein – biophysical, small-molecule microarray, 635/667 nm fluorescence, primary screen (AID 1142); settings: 635 nm fluorescence, higher = more signal;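 also: fluorescence read at 667 nm with signal to noise per printed feature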
# [2] = ATP-based viability of Huh7 replicon cells – cell-based, CellTiter-Glo luminescence, basal, 48 h, cytotoxicity control for HCV replication inhibitor project, primary screen (AID 1143); settings: higher = more signal, called active from +8 up or from −8 down;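 also: Huh7 hepatoma cells carrying a hepatitis C replication reporter with no stimulus; test concentration not given here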
# [3] = Pseudomonas biofilm growth suppression – PAO1 strain, BacTiter-Glo luminescence, LB-PBS, primary screen (AID 1144); settings: P. aeruginosa PAO1 biofilm, 12 h, higher = more signal
# [4] = basal CRE-LacZ reporter activity in PC12 – cell-based, unstimulated, primary screen (AID 1145); settings: no forskolin, luminescence, 4.5 h, higher = more signal, called active from +8 up or from −8 down
# [5] = forskolin-driven CRE-LacZ activity in PC12 – cell-based, CRE-LacZ reporter, forskolin-stimulated, primary screen (AID 1146); settings: luminescence, 4.5 h, higher = more signal, called active from +8 up or from −8 down;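 also: PC12 cells with 6xCRE LacZ reporter stimulated by forskolin 10 µM; beta-galactosidase reporter signal reflecting CREB driven transcription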
# [6] = biological target: Streptavidin (Streptomyces avidinii) (UniProt P22629); test: compounds binding control protein streptavidin – biophysical, small-molecule microarray, 635/667 nm fluorescence, artefact control for SMM compound annotation, primary screen (AID 1147); settings: higher = more signal;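 also: signal reflects streptavidin binding to arrayed compounds as a control protein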
# [7] = probe aInhba binding on compound microarray – biochemical, small-molecule microarray, 635/667 nm fluorescence, primary screen (AID 1148); settings: higher = more signal;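 also: score merges 667nm spot fluorescence with signal-to-noise for antibody binding to printed compounds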
# Torsin-1A (Homo sapiens) [8] = biological target: Torsin-1A (Homo sapiens) (UniProt O14656); test: TOR1A wild-type binding on microarray – cell lysate, small-molecule microarray, lysate, 635/667 nm, primary screen (AID 1149); settings: COS7 hTOR1A-WT lysate, 635 nm fluorescence, higher = more signal
# Torsin-1A (Homo sapiens) [9] = biological target: Torsin-1A (Homo sapiens) (UniProt O14656); test: torsin A mutant lysate binding on microarrays – cell lysate, small-molecule microarray, COS7 lysate, 635/667 nm fluorescence, primary screen (AID 1150); settings: COS7 hTOR1A mutant lysate, 635 nm fluorescence, higher = more signal;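 also: score pools 667 nm emission and signal to noise measuring lysate protein binding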
# [10] = system: Sonic hedgehog protein (Shh); test: Sonic hedgehog microarray binding compounds – biochemical, small-molecule microarray, 635/667 nm fluorescence, primary screen (AID 1151); settings: 635 nm fluorescence, higher = more signal;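 also: Shh protein binding to compounds spotted on small-molecule microarray slides; score combines spot fluorescence intensity with signal-to-noise across triplicate slides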
# [11] = optical density shifts of acrAB sulA E. coli – strain DRC41, OD650, 48 h, E. coli filamentation inducer project, primary screen (AID 1152); settings: higher = more signal, called active from +8 up or from −8 down;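 also: E. coli MC1000 strain DRC41 lacking acrAB efflux pump and sulA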
# [12] = probe aLefty1 binding on compound microarray – biochemical, small-molecule microarray, 635/667 nm fluorescence, primary screen (AID 1153); settings: higher = more signal;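 also: score merges spot fluorescence with signal-to-noise ratio from the scanned slide images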
# [13] = plasmodial surface anion channel blockers, osmotic lysis – cell-based, P. falciparum Indochina, OD700, 1 h, primary screen (AID 1154); settings: P. falciparum Indochina infected RBC osmotic lysis, higher = more signal, called active from +8 up or from −8 down
# [14] = plasmodial surface anion channel blockers, osmotic lysis – cell-based, P. falciparum Indochina, OD700, 2 h, primary screen (AID 1155);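 also: lysis reports solute entry through the parasite surface anion channel PSAC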; settings: P. falciparum Indochina infected erythrocytes, higher = more signal, called active from +8 up or from −8 down
# [15] = changes in parasitized red cell lysis, either direction – P. falciparum Indochina, OD700, 3 h, PSAC antagonist project, primary screen (AID 1156); settings: P. falciparum-infected erythrocytes, osmotic lysis, higher = more signal, called active from +8 up or from −8 down
# [16] = plasmodial surface anion channel blockers, osmotic lysis – cell-based, P. falciparum Indochina, OD700, 18 h, primary screen (AID 1157); settings: P. falciparum Indochina infected erythrocytes, osmotic lysis OD700, 18 h; higher = more signal, called active from +8 up or from −8 down
# [17] = S6 kinase pathway phospho-S6 level changes – cell-based, A549, cytoblot, luminescence, serum-stimulated, primary screen (AID 1158); settings: 5 h, higher = more signal;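 also: serum-stimulated A549 lung adenocarcinoma cells; signal is phosphorylated S6 detected by cytoblot immunostaining with HRP secondary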
# [18] = biological target: NADPH oxidase 2 (Homo sapiens) (UniProt P04839); test: compounds shifting NOX2 Amplex Red fluorescence – cell-based, HEK293-NOX2, PMA-stimulated, NOX inhibitor project, primary screen (AID 1159); settings: 45 min, higher = more signal, called active from +8 up or from −8 down; also: test concentration not given here
# [19] = biological target: NADPH oxidase 4 (Homo sapiens) (UniProt Q9NPH5); test: compounds shifting NOX4 Amplex Red fluorescence – cell-based, HEK293-NOX4, tetracycline-induced, NOX inhibitor project, primary screen (AID 1160); settings: HEK293-NOX4, Amplex Red H2O2 fluorescence, 45 min; higher = more signal, called active from +8 up or from −8 down
# [20] = biological target: NADPH oxidase 5 (Homo sapiens) (UniProt Q96PH1); test: compounds shifting NOX5 Amplex Red fluorescence – cell-based, HEK293-NOX5, NOX inhibitor project, primary screen (AID 1161); settings: HEK293-NOX5, ionomycin, 45 min, higher = more signal
# Sequence of NADPH oxidase 5 (Homo sapiens) (Q96PH1 whole entry, looked up): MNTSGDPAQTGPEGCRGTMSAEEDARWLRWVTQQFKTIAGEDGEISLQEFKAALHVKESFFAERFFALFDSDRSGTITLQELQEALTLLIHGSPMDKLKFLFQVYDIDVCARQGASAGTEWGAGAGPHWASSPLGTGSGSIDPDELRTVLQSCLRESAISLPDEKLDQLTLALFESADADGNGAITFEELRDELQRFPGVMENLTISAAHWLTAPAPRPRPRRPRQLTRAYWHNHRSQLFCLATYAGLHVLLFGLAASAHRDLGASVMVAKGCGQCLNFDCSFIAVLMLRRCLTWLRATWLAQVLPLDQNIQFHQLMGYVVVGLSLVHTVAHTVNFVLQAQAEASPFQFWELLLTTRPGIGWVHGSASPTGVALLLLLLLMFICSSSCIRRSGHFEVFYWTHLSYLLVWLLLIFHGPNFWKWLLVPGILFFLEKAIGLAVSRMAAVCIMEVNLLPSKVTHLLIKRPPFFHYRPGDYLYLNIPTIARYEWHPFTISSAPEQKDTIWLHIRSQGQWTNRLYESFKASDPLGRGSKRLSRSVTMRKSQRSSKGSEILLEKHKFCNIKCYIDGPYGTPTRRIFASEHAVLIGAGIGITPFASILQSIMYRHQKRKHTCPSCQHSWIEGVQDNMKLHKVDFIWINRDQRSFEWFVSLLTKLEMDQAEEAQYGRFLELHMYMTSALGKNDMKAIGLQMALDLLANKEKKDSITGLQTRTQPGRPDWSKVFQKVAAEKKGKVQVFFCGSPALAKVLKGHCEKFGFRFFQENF
# Sequence of NADPH oxidase 4 (Homo sapiens) (Q9NPH5 whole entry, looked up): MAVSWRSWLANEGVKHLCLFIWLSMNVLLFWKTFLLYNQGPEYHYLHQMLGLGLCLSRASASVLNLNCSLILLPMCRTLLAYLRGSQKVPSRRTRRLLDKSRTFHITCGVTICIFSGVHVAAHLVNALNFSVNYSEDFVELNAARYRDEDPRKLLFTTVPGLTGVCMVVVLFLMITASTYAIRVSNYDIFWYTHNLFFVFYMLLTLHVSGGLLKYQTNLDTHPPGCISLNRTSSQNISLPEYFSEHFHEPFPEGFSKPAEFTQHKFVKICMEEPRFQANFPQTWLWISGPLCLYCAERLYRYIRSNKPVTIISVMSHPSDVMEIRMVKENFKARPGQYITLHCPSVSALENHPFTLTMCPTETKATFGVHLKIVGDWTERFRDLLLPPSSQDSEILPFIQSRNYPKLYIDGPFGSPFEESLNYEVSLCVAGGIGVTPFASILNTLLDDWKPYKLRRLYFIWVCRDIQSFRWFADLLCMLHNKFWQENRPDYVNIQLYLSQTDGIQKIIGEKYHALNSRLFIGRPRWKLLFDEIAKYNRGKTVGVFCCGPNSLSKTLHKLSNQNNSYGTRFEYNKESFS
# Sequence of Streptavidin (Streptomyces avidinii) (P22629 whole entry, looked up): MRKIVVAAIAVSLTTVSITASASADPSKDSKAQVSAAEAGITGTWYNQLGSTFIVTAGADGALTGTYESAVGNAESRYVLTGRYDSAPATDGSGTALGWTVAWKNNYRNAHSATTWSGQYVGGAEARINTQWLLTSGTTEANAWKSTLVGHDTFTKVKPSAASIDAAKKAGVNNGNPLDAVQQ
# Sequence of NADPH oxidase 2 (Homo sapiens) (P04839 whole entry, looked up): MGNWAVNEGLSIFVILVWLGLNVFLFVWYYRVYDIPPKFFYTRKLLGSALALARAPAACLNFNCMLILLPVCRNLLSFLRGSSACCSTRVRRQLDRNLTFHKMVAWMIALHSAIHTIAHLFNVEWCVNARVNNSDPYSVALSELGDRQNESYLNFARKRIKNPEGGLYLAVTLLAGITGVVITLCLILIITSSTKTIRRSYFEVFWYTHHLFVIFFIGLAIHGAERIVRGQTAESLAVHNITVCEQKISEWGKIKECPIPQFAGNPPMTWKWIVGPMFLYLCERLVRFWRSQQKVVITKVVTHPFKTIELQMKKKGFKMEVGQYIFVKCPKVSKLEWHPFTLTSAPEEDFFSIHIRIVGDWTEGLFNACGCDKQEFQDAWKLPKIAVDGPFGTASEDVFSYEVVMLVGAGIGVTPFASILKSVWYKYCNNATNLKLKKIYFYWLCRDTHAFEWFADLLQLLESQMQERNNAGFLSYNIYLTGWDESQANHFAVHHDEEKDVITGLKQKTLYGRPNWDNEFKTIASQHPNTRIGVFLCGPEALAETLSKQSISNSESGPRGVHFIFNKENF
# Sequence of Torsin-1A (Homo sapiens) (O14656 whole entry, looked up): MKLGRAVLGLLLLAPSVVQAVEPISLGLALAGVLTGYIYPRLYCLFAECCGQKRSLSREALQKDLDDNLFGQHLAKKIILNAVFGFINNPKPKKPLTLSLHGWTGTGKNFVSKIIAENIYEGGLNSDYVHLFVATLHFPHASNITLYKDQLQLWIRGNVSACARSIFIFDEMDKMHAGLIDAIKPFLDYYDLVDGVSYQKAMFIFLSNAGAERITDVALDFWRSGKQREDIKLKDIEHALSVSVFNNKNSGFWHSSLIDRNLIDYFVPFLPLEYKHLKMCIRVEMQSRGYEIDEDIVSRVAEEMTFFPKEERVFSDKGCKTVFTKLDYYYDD
SMILES,composite z-score [1],z-score [2],z-score [3],z-score [4],z-score [5],composite z-score [6],composite z-score [7],composite z-score (Torsin-1A (Homo sapiens) [8]),composite z-score (Torsin-1A (Homo sapiens) [9]),composite z-score [10],z-score [11],composite z-score [12],z-score [13],z-score [14],z-score [15],z-score [16],z-score [17],z-score [18],z-score [19],z-score [20]
CCCC[C@@H]1C[C@H]1[C@@H](NC(=O)c1cccnc1)c1ccc(-c2ccccc2)cc1,-0.995,-2.72 (inactive),-0.327 (inactive),-0.372 (inactive),0.162 (inactive),-1.02,-0.251,-2.78,-1.29,-0.822,-2.22 (inactive),-0.105,3.12 (inactive),0.818 (inactive),0.219 (inactive),0.445 (inactive),-0.0675,-1.01 (inactive),-1.52 (inactive),0.353
COC(=O)C1(Cc2ccccc2)C=C2C(=C(c3ccccc3)C(=O)C2C)CN1 (stereo not given),2,-0.541 (inactive),0.125 (inactive),1.15 (inactive),0.465 (inactive),0.509,0.862,0.0676,0.47,-0.525,-1.38 (inactive),1.23,2.11 (inactive),-0.0273 (inactive),0.423 (inactive),0.298 (inactive),0.208,-0.66 (inactive),-3.74 (inactive),-3.29
CO[C@H]1O[C@H](CO)[C@@H](OC(=O)Nc2ccccc2-c2ccccc2)[C@H](OC(=O)Nc2ccc3c(c2)OCO3)[C@@H]1OC(=O)Nc1ccc2c(c1)OCO2,0.25,-2.72 (inactive),0.233 (inactive),0.792 (inactive),-1.52 (inactive),0.282,0.361,0.388,1.41,0.91,-0.609 (inactive),0.658,15.3 (active),2.72 (inactive),1.22 (inactive),1.11 (inactive),-0.0176,0.878 (inactive),-0.722 (inactive),-1.49
C=C(C(=O)CC[C@H](OC(=O)c1cccnc1)c1ccc(CO)o1)C(C)C,0.159,0.3 (inactive),0.232 (inactive),0.48 (inactive),1.17 (inactive),0.441,0.228,0.684,0.449,1.79,-0.92 (inactive),0.333,1.73 (inactive),-0.115 (inactive),-0.158 (inactive),-0.0363 (inactive),-0.143,0.637 (inactive),0.123 (inactive),-0.0889
CC(C)(C)OC(=O)CC[C@]1(C(=O)NCCN2CCOCC2)N=C(c2ccc(OCCCO)cc2)O[C@H]1c1ccccc1N=[N+]=[N-],0.191,-0.616 (inactive),0.145 (inactive),0.872 (inactive),-0.55 (inactive),0.615,0.367,0.0272,1.28,-0.299,-0.105 (inactive),0.591,31.3 (active),29.2 (active),2.64 (inactive),6.62 (inactive),-0.136,-2.46 (inactive),1.62 (inactive),-1.99
COC1(C)CN(Cc2ccccc2Br)[C@H](/C=C/c2ccccc2)[C@H](Cc2ccccc2)O1 (stereo not given in full),-0.243,-0.391 (inactive),-0.198 (inactive),1.93 (inactive),0.874 (inactive),-0.332,-0.0719,-0.558,0.357,-0.191,1.16 (inactive),-0.31,0.787 (inactive),0.669 (inactive),0.911 (inactive),-0.0143 (inactive),0.52,-0.112 (inactive),0.76 (inactive),-0.271
Cc1ccc(F)cc1S(=O)(=O)N[C@@H]1CCN(Cc2ccc(OC(C)C)cc2)C1,-0.0943,-3.86 (inactive),0.816 (inactive),1.76 (inactive),0.524 (inactive),-0.293,-0.341,0.277,0.719,-0.0003,-19.2 (active),-0.186,2.14 (inactive),0.45 (inactive),-0.11 (inactive),0.673 (inactive),-0.157,-0.681 (inactive),-0.987 (inactive),-1.62
COCCCNC(=O)[C@@H]1c2ccccc2C(=O)N(Cc2ccccc2C(F)(F)F)[C@H]1c1ccc(CO)cc1,0.143,0.442 (inactive),0.309 (inactive),-0.385 (inactive),-1.45 (inactive),-0.194,0.0536,0.285,0.331,0.23,0.938 (inactive),-0.198,1.14 (inactive),0.165 (inactive),0.0034 (inactive),-0.0633 (inactive),0.0987,-0.214 (inactive),0.732 (inactive),0.498
CC(C)(C)N1CC=CC23O[C@@H]4C=CCOC(=O)[C@@H]4[C@H]2C(=O)N(CCCO)[C@@H]3C1=O (stereo not given in full),-0.56,-1.97 (inactive),0.0204 (inactive),0.321 (inactive),0.0029 (inactive),-1.48,-0.317,0.213,-0.0267,-0.471,0.799 (inactive),-0.429,-0.103 (inactive),-0.831 (inactive),0.858 (inactive),-1.53 (inactive),0.364,-0.693 (inactive),-0.00336 (inactive),-1.09
